Only some compounds are listed: those with a hit (about 19% of all), similar ones and a draw of the others.
DT40 TDP1 CPT: qHTS for Inhibitors of human tyrosyl-DNA phosphodiesterase 1 (TDP1): qHTS in cells in presence of CPT; AID 686979, 2013; Potency, µM (top dose mostly 46.2 µM), usual class: inhibitors; chicken DT40 Tdp1-/-;hTDP1 cells + 20 nM CPT, ATP luminescence, 48 h; 420,000 tested, 12% active; note: nearly all actives have a fitted effect of over 55% in size
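Chicken DT40 Tdp1-/- cells stably complemented with human TDP1 were seeded at 400 cells/well in medium containing 20 nM camptothecin, exposed to pin-transferred compounds, and grown at 37 °C for at least 48 hr. Viability was read as ATP luminescence.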
TDP1 inh: qHTS Assay for Inhibitors of Tyrosyl-DNA Phosphodiesterase (TDP1). Tyrosyl-DNA phosphodiesterase 1 (Homo sapiens), Q9NUW8. recombinant TDP1, AlphaScreen DNA substrate cleavage. Potency, µM (titrated, usually from 130 µM), actives largely listed as inhibitors. 350,000 tested, 0.28% active. AID 485290, 2010; note: nearly all actives have a fitted effect of over 40% in size
Target sequence (Q9NUW8 whole entry, looked up): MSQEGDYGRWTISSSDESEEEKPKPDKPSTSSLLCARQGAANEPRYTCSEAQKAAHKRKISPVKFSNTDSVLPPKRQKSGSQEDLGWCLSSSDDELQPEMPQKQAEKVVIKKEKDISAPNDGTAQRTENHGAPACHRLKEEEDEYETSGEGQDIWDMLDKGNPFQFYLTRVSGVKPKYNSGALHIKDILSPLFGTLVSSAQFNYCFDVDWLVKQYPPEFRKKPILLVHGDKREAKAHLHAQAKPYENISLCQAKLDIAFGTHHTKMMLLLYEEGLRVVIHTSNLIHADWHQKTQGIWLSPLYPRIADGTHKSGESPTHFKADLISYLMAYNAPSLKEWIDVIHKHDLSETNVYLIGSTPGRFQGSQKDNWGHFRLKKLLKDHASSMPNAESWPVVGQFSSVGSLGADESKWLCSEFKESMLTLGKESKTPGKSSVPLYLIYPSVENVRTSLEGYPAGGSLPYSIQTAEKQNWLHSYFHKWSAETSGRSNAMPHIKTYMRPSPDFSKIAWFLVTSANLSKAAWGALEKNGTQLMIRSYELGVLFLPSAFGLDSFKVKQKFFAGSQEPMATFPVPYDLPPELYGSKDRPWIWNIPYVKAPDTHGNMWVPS
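Signal: AlphaScreen proximity between streptavidin donor and anti-FITC acceptor beads on intact substrate. Reaction: Tdp1 1 nM, substrate 15 nM final, 5 min RT after 15 min compound preincubation.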
RORgamma inh: qHTS for inhibitors of ROR gamma transcriptional activity; Drosophila S2 Gal4-RORgamma UAS-luciferase reporter, 20 h; Potency, µM (titrated, usually from 53.6 µM), most hits filed as inhibitors; 310,000 tested, 5.4% active; note: nearly all actives have a fitted effect of over 60% in size
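Schneider cells (Drosophila), stable Gal4 DBD–ROR gamma + UAS-luc; 1 hr cmpd preincubation; Cu2+ induction 700 uM final; 20 hr ambient; luminescence.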
Gal4-VP16 FLuc: VP16 counterscreen qHTS for inhibitors of ROR gamma transcriptional activity; Drosophila S2 Gal4-VP16 UAS-luciferase, luminescence, 20 h; AID 2546, 2010; Potency, µM (highest dose often 53.6 µM), hits mostly inhibitors; 310,000 tested, 3.5% active;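 note: Gal4-VP16 expression switched on by copper sulfate through the metallothionein promoter; nearly all actives have a fitted effect of over 50% in size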
DT40 TDP1 no CPT: qHTS for Inhibitors of human tyrosyl-DNA phosphodiesterase 1 (TDP1): qHTS in cells in absence of CPT; DT40 Tdp1-/- hTDP1 cells, no CPT, ATP luminescence, 48 h; Potency, µM (highest dose often 46.2 µM), most hits filed as inhibitors; 420,000 tested, 15% active; note: nearly all actives have a fitted effect of over 55% in size
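Growth kinetics read by CellTiter-Glo luminescence after ≥48 hr at 37 °C. Cells: DT40 Tdp1-/- stably carrying human TDP1, 400 per well, compound exposure in the absence of CPT (DMSO vehicle).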
Numbers stand for hits; n = inactive; u = inconclusive; x = not tested or not shown; [ ] = dose if it differs, or a comment. Calls come from the whole dose curve; as a rule, active = well fitted curve in the direction sought with a large enough effect; inconclusive = small, poorly fitted or top-dose-only effect, or another doubt; inactive = no such curve, though single readings can be large; an effect the other way counts as inactive or inconclusive.

SMILES	DT40 TDP1 CPT	TDP1 inh	RORgamma inh	Gal4-VP16 FLuc	DT40 TDP1 no CPT
COCCn1c(=O)c(-c2ccccc2)nc2cncnc21	n	x	n	n	n
COc1ccc(S(=O)(=O)N2CCN(Cc3ccc4c(c3)OCO4)CC2)cc1F	n	x	n	n	n
COc1cccc(-c2cc(C(=O)N/N=C/c3ccco3)c3ccccc3n2)c1	u	n	3.16µM	7.08µM	0.92µM
CN(C)C(=O)CCc1ccc2c3c([nH]c2c1)[C@]1(C)[C@@H](C(=O)N2CCCCC2)C[C@H](CC(=O)NCCN2CCOCC2)C(=O)N1CC3	n	n	x	x	n
COc1ccc2nc(NC(=O)c3cccc(N4C(=O)CCC4=O)c3)sc2c1	u	n	x	x	n
Nc1nc(NC(=O)c2ccc(F)cc2)ns1	n	x	x	x	n
Cc1cccc(/C=C/C(=O)c2ccc(NC3=NCCCS3)cc2)c1	13µM	n	n[10 µM]	n	7.3µM
Cc1cc(C(=O)NNC(=S)NCC(C)C)no1	n	n	7.9µM	n	u
CCc1nc2ccc(C(=O)N(C)Cc3ccco3)cn2c1N(CC)Cc1cccc(Br)c1	11.6µM	x	x	x	13µM
Cc1cccc(OCCNc2cc(N3CCOCC3)ccc2[N+](=O)[O-])c1	u	n	u	n	u
COc1ccccc1NC(=S)N(CCCN1CCOCC1)Cc1cn(C)c2ccccc12	14.6µM	n	u	n	16.4µM
O=C(CSc1cn(CC(=O)N2CCOCC2)c2ccccc12)Nc1ccccc1F	n	n	x	x	n
O=C(O)CCCC(=O)Nc1ccccc1Br	n	n	n	n	n
Cc1cc(C)cc(C(=O)NCC(=O)NCc2ccc(S(N)(=O)=O)cc2)c1	n	x	n	n	n
COc1ccccc1CNC(=O)Cn1ccc2cc(S(=O)(=O)N3CCCC3)ccc21	n	n	n	n	n
CN(CCC#N)C(=S)NC(=O)c1ccc(S(=O)(=O)N2CCOCC2)cc1	n	n	5µM	u	n
CCCCCn1c(=O)c(C(=O)c2ccccc2)nc2ccccc21	u	n	n	n	23µM
CCN(CC)S(=O)(=O)c1ccc(N(C)C)c(NC(=O)C2CCCC2)c1	n	n	n	n	n
COc1ccc(-c2cc(C(=O)N(C)CC(=O)Nc3cccc(F)c3)c3ccccc3n2)cc1	16µM	n	x	x	u
CC(C)[C@H](NC(=O)c1ccccc1)C(=O)OCC(=O)/C=C1/N(C)c2ccccc2C1(C)C	10µM	n	n	u	8.2µM
O=C(COc1ccc(S(=O)(=O)N2CCOCC2)cc1)NCc1ccccn1	n	n	n	n	n
CC(=O)Nc1cccc(NC(=O)CSc2cn(CC(=O)N(C(C)C)C(C)C)c3ccccc23)c1	u	n	x	x	u
Cc1ccc(F)cc1C(=O)N1CCCC(c2cc(C(=O)Nc3ccccc3Cl)no2)C1 (stereo unspecified)	u	x	x	x	20.6µM
CN1CCN(C(=O)c2ccccc2Nc2ccc(SC(F)F)cc2)CC1	u	n	n	n	16µM
CCN1C(=O)C(=Cc2cccc(OC)c2Oc2ccc([N+](=O)[O-])cc2[N+](=O)[O-])SC1=S	1.46µM	x	u	u	1.46µM
Brc1cccc[n+]1CCC[n+]1ccccc1Br	n	x	x	x	u
c1ccc(Nc2cccc(Nc3ccccc3)n2)cc1	n	n	u	n	n
CCOC(=O)C(=CNc1cc(C)ccn1)C(=O)OCC	n	n	n	n	u
Nc1cc2c(cc1[N+](=O)[O-])OCO2	n	x	n	n	n
O=C(NN=C1CCCC1)c1[nH]c2ccc(Cl)cc2c1-c1ccccc1	u	n	11µM	u	u

Screening data from PubChem BioAssay.
